# Measured values published in PubChem BioAssay (NCATS).
# Inconclusive results are not listed. A call without a number means that no potency is given here. Calls of active or inactive are those of the source. Unless noted, calls follow the shape of the dose curve; as a rule, active = well fitted curve in the direction sought with a large enough effect; inconclusive = small, poorly fitted or top-dose-only effect, or another doubt; inactive = no such curve, though single readings can be large; an effect the other way counts as inactive or inconclusive.
# Assays:
# [1] = target: Guanine nucleotide-binding protein G(i) subunit alpha-1 (Homo sapiens) (UniProt P63096); test: qHTS Assay for Inhibitors of RGS12 GoLoco Motif Activity (Green Fluorophore) (AID 879);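 also: negative values mean loss of peptide binding seen as reduced polarization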
# In short: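 Fluorescence polarization assay: 50 nM Gαi1 with 10 nM FITC-labeled RGS12 GoLoco peptide in 10 mM Tris pH 7.5, 150 mM NaCl, 0.1 mM GDP, 0.05% NP40, 10 min at room temperature with compound.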
# [2] = target: Cytochrome P450 3A4 (Homo sapiens) (UniProt P08684); test: qHTS Assay for Activators of Cytochrome P450 3A4 (AID 885); also: nearly all actives have a fitted effect of over 65% in size
# In short: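 Quantitative HTS format: compounds preincubated with 20nM human CYP3A4 and Luciferin-PPXE substrate at KM, reaction started by NADPH regeneration, stopped after 60 min, luciferase luminescence read 20 min later.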
# [3] = qHTS Assay for Identification of Small Molecule Antagonists for Thrombopoietin (TPO) Signaling Pathway (AID 918); conditions: TPO-dependent cell signaling reporter, antagonist mode; also: potency is read from the fitted curve at half-maximal effect; nearly all actives have a fitted effect of over 60% in size
# In short: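 Ba/F3 (murine, hTPO-R, GPIIb-luc reporter); overnight IL-3 withdrawal; cpd + TPO 26 pM final (EC50); 24 h 37 C/5% CO2; Steadylite luminescence after 10 min RT.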
# [4] = target: Pyruvate kinase (Leishmania mexicana) (UniProt Q27686); test: qHTS Validation Assay for Inhibitors of Leishmania Mexicana Pyruvate Kinase (AID 945)
# In short: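 Mutant LmPYK (E451W), 0.2 nM, plus 0.5 mM PEP and 0.1 mM ADP in 50 mM imidazole pH 7.2 containing 0.01% Tween 20 and 0.05% BSA. Incubated 1 h at room temperature; luminescence via PKLight, normalized to DMSO.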
# [5] = qHTS Assay for Identification of Small Molecule Antagonists for NFkB Signaling Pathway (AID 895; active = well fitted inhibition curve with a large enough effect in the signal ratio, with a control signal flat, not every such curve was filed as active; the % refers to the signal ratio)
# In short: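 ME-180 NFkB-bla cells (beta-lactamase under NFkB response element), plated overnight, treated with compound then 10 pM TNF alpha (about EC50) for 5 hrs at 37 C. LiveBLAzer FRET read at 460/530 nm emission, 405 nm excitation.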
# [6] = qHTS Assay for Identification of Small Molecule Agonists for Thrombopoietin (TPO) Signaling Pathway (AID 917)
# In short: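 We measured Glycoprotein IIb promoter–luciferase output in IL-3-starved Ba/F3 murine cells expressing the human TPO receptor after 24 hrs at 37 C with compounds and 26 pM TPO.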
# [7] = target: Muscarinic acetylcholine receptor M1 (Rattus norvegicus) (UniProt P08482); test: qHTS Assay for Antagonists of Acetylcholine Muscarinic M1 Receptor: Kinetic Measurement of Intracellular Calcium Response (AID 943); also: nearly all actives have a fitted effect of over 75% in size; also: potency is read from the fitted curve at half-maximal effect
# In short: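 Rat M1-CHO cells, 2000/well, overnight → Fluo-4 no-wash dye with probenecid, 1 h 37C → compound 10 min, room temp → basal read 6 s → carbachol EC80 (100 nM) → 4 min kinetic read; peak/basal.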
# [8] = target: Muscarinic acetylcholine receptor M1 (Rattus norvegicus) (UniProt P08482); test: qHTS Assay for Antagonists of Acetylcholine Muscarinic M1 Receptor: Measurement of IP-One Response (AID 944); also: nearly all actives have a fitted effect of over 75% in size; also: potency is read from the fitted curve at half-maximal effect
# In short: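 M1-CHO (rat), 2000 cells/well, overnight recovery; cpd 10 min; carbachol EC80 (200 nM), 30 min, HEPES buffer + 50 mM LiCl pH 7.4; IP-One HTRF, Ex 337, Em 620/665 nm.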
# [9] = Confirmation and Secondary Assay for Modulators of Hemoglobin Beta Chain Splicing at IVS2 654 locus (AID 910);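 also: HeLa cells stably carrying EGFP split by mutant beta-globin IVS2-654 intron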
# In short: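 HeLa cells stably expressing EGFP interrupted by β-globin IVS2-654 intron, seeded overnight in Opti-MEM/2% FCS, then treated 2 days at 37 °C. Restored splicing read as total peak GFP intensity per well by laser scanning cytometry (488 nm excitation, 500–520 nm emission); 500 nM antisense PNA as control.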
# [10] = Confirmation and Secondary Assay for Modulators of Hemoglobin Beta Chain Splicing at IVS2 705 locus (AID 930);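 also: HeLa cells stably expressing the EGFP-705 splicing reporter; GFP fluorescence per well restored by corrected splicing of the IVS2-705 intron in EGFP; series mostly up to about 46 µM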
# In short: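 Stable HeLa line with EGFP disrupted by mutant beta-globin intron 2 (705). Overnight attachment, then 2 days of compound at 37C, 5% CO2. Signal: peak GFP intensity summed over objects 5-250 µm.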
# [11] = target: Cytochrome P450 2C19 (Homo sapiens) (UniProt P33261); test: qHTS Assay for Inhibitors and Substrates of Cytochrome P450 2C19 (AID 899); also: nearly all actives have a fitted effect of over 60% in size; also: potency is read from the fitted curve at half-maximal effect
# In short: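 Signal comes from luciferase acting on luciferin released by CYP2C19-mediated hydroxylation of Luciferin-H EGE, 10uM (KM). Assay mix: 5nM enzyme, 50mM KPO4; 60 min at 37C with NADPH regeneration. Data normalized against 57uM ketoconazole.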
# [12] = target: Cytochrome P450 2D6 (Homo sapiens) (UniProt P10635); test: qHTS Assay for Inhibitors and Substrates of Cytochrome P450 2D6 (AID 891); also: nearly all actives have a fitted effect of over 60% in size; also: potency is read from the fitted curve at half-maximal effect
# In short: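 Human CYP2D6 (5 nM) with 30 uM Luciferin-ME EGE (at Km) in 100 mM KPO4, compound preincubated 10 min, then NADPH regeneration system for 60 min at room temperature. Luciferin read by luminescence; normalized to 1.43 uM quinidine.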
# [13] = target: Cytochrome P450 3A4 (Homo sapiens) (UniProt P08684); test: qHTS Assay for Inhibitors and Substrates of Cytochrome P450 3A4 (AID 884); also: nearly all actives have a fitted effect of over 50% in size; also: potency is read from the fitted curve at half-maximal effect
# In short: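 20 nM human CYP3A4 with 25 uM Luciferin-PPXE (at KM) in 200 mM KPO4, preincubated 10 min with compound; NADPH regeneration started a 60 min RT reaction. Luciferin detected by luminescence, normalized to 57 uM ketoconazole as full inhibition.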
# [14] = Cell Viability - LYMP2-001 (AID 921);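 also: potency is read from the fitted curve at half-maximal effect; cells exposed to compound for 24 h at 37 °C; nearly all actives have a fitted effect of over 70% in size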
# In short: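 qHTS, 1536-well; lymphoblastoid cells, 24 hr compound, 37 C; ATP by CellTiter-Glo, 30 min RT; luminescence; Hill-fit AC50.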
# [15] = MultiTox-Fluor Cytotoxicity Assay - LYMP1-001 - Dead Cells (AID 946);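 also: potency is read from the fitted curve at half-maximal effect; cells exposed to compound for 16 h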
# In short: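 In this qHTS, 15 uM tetraoctylammonium bromide defined 100% and DMSO defined basal activity. Lymphoblastoid cells (LYMP1-001, 2500 per well) received compound for 16 hr at 37 C before a fluorogenic dead-cell substrate readout at 485/520 nm.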
# [16] = MultiTox-Fluor Cytotoxicity Assay - LYMP1-001 - Live Cells (AID 947)
# [17] = target: Cytochrome P450 2C9 (Homo sapiens) (UniProt P11712); test: qHTS Assay for Inhibitors and Substrates of Cytochrome P450 2C9 (AID 883); also: nearly all actives have a fitted effect of over 60% in size; also: potency is read from the fitted curve at half-maximal effect
# In short: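 Signal: luciferase luminescence reporting luciferin produced by CYP2C9. Conditions: 10nM enzyme, Luciferin-H 100uM at KM, 25mM KPO4, 37C, 60 min NADPH-driven reaction. Reference: 57uM sulphaphenazole as 100% inhibition.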
# Sequence of Cytochrome P450 2C19 (Homo sapiens) (P33261 whole entry, looked up): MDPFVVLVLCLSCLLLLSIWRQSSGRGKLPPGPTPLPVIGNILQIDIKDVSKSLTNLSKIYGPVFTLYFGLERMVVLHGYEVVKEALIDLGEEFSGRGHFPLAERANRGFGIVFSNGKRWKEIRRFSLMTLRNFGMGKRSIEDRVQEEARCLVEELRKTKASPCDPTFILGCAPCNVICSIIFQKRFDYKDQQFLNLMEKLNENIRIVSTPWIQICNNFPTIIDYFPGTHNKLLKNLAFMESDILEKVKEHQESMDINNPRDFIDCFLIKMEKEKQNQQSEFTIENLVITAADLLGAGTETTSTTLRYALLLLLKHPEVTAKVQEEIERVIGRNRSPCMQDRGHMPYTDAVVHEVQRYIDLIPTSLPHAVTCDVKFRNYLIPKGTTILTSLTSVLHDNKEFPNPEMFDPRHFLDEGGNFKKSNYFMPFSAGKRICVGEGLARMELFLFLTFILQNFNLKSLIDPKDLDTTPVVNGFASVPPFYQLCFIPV
# Sequence of Cytochrome P450 3A4 (Homo sapiens) (P08684 whole entry, looked up): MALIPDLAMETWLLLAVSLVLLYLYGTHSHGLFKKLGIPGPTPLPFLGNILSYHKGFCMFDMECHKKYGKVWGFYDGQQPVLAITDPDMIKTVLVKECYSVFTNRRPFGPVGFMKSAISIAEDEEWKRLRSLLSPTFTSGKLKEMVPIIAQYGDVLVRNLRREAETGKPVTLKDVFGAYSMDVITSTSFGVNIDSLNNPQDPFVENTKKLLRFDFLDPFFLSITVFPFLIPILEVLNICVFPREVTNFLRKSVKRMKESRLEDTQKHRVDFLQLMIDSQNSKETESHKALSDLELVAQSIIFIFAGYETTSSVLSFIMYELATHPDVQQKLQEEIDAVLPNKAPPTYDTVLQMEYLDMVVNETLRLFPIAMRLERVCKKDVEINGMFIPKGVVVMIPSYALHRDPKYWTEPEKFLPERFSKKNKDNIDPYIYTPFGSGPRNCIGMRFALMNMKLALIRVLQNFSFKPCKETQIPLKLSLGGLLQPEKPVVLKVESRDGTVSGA
# Sequence of Pyruvate kinase (Leishmania mexicana) (Q27686 2-499 E452W): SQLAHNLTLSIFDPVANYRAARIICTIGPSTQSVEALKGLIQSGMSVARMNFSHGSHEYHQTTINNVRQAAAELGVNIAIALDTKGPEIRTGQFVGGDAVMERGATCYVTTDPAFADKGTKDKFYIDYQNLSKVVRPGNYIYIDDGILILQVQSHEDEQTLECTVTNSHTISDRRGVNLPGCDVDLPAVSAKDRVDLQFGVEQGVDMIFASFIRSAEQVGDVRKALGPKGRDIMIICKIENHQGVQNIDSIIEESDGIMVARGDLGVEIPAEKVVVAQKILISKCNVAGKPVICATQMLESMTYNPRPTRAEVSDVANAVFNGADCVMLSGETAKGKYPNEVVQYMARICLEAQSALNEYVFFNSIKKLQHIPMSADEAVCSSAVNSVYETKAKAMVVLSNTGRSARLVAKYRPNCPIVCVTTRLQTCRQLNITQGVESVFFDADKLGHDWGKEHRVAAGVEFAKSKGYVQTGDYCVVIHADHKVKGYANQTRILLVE
# Sequence of Cytochrome P450 2C9 (Homo sapiens) (P11712 whole entry, looked up): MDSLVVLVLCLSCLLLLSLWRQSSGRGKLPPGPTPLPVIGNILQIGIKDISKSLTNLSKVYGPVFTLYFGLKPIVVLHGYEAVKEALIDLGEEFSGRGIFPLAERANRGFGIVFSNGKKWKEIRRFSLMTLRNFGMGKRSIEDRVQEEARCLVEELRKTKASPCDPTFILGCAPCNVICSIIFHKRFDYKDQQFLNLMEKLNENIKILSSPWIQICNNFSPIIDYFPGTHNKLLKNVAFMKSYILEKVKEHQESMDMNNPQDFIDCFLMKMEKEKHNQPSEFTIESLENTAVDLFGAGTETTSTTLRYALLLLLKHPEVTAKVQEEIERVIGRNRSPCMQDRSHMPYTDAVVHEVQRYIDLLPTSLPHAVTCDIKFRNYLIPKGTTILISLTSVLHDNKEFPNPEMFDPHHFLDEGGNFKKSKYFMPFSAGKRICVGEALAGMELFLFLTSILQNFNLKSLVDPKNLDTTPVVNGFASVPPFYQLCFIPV
# Sequence of Muscarinic acetylcholine receptor M1 (Rattus norvegicus) (P08482 whole entry, looked up): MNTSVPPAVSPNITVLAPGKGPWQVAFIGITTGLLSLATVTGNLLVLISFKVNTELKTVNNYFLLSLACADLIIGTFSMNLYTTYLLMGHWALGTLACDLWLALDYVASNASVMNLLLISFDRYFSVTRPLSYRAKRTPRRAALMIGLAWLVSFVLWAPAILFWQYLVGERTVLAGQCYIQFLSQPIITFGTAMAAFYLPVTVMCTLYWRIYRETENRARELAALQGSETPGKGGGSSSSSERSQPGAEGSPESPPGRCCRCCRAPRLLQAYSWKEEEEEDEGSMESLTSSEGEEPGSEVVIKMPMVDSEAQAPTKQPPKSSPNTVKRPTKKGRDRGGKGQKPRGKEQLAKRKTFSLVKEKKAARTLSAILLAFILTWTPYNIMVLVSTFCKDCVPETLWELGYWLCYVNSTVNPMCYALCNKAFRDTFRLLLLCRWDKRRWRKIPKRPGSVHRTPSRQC
# Sequence of Guanine nucleotide-binding protein G(i) subunit alpha-1 (Homo sapiens) (P63096 whole entry, looked up): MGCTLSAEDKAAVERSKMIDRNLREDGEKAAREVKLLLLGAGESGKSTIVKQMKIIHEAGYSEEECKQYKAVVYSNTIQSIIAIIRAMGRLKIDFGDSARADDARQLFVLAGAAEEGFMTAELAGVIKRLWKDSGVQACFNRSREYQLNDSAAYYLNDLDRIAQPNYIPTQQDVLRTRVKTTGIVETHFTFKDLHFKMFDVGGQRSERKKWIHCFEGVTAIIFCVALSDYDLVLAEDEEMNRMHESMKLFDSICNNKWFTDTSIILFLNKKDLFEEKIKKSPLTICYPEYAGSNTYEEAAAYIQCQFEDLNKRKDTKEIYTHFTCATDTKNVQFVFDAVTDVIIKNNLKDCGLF
# Sequence of Cytochrome P450 2D6 (Homo sapiens) (P10635 whole entry, looked up): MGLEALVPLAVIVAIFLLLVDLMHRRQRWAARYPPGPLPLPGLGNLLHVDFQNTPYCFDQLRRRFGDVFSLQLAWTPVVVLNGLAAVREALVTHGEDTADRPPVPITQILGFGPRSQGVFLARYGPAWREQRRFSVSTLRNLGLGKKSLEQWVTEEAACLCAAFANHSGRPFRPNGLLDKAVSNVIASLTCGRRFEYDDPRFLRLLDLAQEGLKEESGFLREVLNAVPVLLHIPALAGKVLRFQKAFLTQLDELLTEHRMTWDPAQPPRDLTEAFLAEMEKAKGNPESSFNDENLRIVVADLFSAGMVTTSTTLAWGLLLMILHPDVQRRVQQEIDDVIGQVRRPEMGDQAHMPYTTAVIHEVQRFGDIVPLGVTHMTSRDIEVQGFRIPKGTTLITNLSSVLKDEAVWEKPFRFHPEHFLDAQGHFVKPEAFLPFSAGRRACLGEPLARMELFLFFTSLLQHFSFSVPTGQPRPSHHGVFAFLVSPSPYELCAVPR
structure (smiles),measurement,setting,value
COC1=C(OC)C(=O)c2ccccc2C1=O,outcome,[1],inactive
same,Potency,[2],inactive
same,Potency,[3],3.98 µM (active)
same,Potency,[4],inactive
COc1cc(OC)c(/C=C2/C(=O)Nc3ccccc32)c(OC)c1,outcome,[1],inactive
same,Potency,[5],inactive
same,Potency,[4],inactive
C[N+](C)(CCCCCC[N+](C)(C)CCCN1C(=O)c2cccc3cccc(c23)C1=O)CCCN1C(=O)c2cccc3cccc(c23)C1=O,outcome,[1],inactive
same,Potency,[2],inactive
same,Potency,[6],inactive
same,Potency,[7],0.398 µM (active)
same,Potency,[8],0.398 µM (active)
same,Potency,[4],inactive
O=c1[nH]c2cc(Cl)c(Cl)cc2[nH]c1=O,outcome,[1],inactive
same,Potency,[5],inactive
same,outcome,[9],inactive
same,outcome,[10],inactive
same,Potency,[7],inactive
same,Potency,[8],inactive
same,Potency,[4],inactive
CC(C)NC[C@H](O)COc1cccc2[nH]ccc12,outcome,[1],inactive
same,Potency,[6],inactive
same,Potency,[4],inactive
NC(=O)C(=O)O,outcome,[1],inactive
same,Potency,[6],inactive
same,Potency,[7],inactive
same,Potency,[8],inactive
same,Potency,[4],inactive
CC1(C)CCC=[N+]1[O-],outcome,[1],inactive
same,Potency,[6],inactive
same,Potency,[7],inactive
same,Potency,[8],11.2 µM (active)
same,Potency,[4],inactive
CC(=O)SCC[N+](C)(C)C,outcome,[1],inactive
same,Potency,[5],inactive
same,Potency,[11],inactive
same,Potency,[6],inactive
same,Potency,[7],inactive
same,Potency,[8],inactive
same,Potency,[4],inactive
c1ccc(-c2ccccn2)nc1,outcome,[1],inactive
same,Potency,[6],inactive
same,Potency,[7],inactive
same,Potency,[8],inactive
same,Potency,[4],inactive
NCCCS(=O)(=O)O,outcome,[1],inactive
same,outcome,[9],inactive
same,outcome,[10],inactive
same,Potency,[7],inactive
same,Potency,[8],inactive
same,Potency,[4],inactive
NCCNC(=O)c1ncsc1-c1cccc(F)c1,outcome,[1],inactive
same,Potency,[2],inactive
same,Potency,[8],inactive
same,Potency,[4],inactive
CN1CCc2ccccc2Cc2[nH]c3ccccc3c2CC1,outcome,[1],inactive
same,Potency,[6],inactive
same,Potency,[8],15.8 µM (active)
same,Potency,[4],inactive
N[C@@H](CC(=O)O)C(=O)O,outcome,[1],inactive
same,Potency,[6],inactive
same,Potency,[7],inactive
same,Potency,[8],inactive
same,Potency,[4],inactive
CC(C)Cc1ccc([C@H](C)C(=O)O)cc1,outcome,[1],inactive
same,Potency,[12],inactive
same,Potency,[6],inactive
same,Potency,[4],inactive
O=c1[nH]c2cc(C(F)(F)F)ccc2n1-c1cc(C(F)(F)F)ccc1O,outcome,[1],inactive
same,Potency,[6],inactive
same,Potency,[7],inactive
same,Potency,[8],inactive
same,Potency,[4],inactive
NO,outcome,[1],inactive
same,Potency,[6],inactive
same,Potency,[8],inactive
same,Potency,[4],inactive
CN(C)C(N)=NCCC[C@H](N)C(=O)O,outcome,[1],inactive
same,Potency,[11],inactive
same,Potency,[6],inactive
same,Potency,[7],inactive
same,Potency,[8],inactive
same,Potency,[4],inactive
O=S(=O)(c1cccc2c(I)cccc12)N1CCCNCC1,outcome,[1],inactive
same,Potency,[6],inactive
same,Potency,[7],inactive
same,Potency,[8],inactive
same,Potency,[4],inactive
N=C(N)N,Potency,[13],inactive
same,outcome,[9],inactive
same,outcome,[10],inactive
CN1CCc2cccc3c2C1Cc1ccc(O)c(O)c1-3 (stereo not given),outcome,[9],inactive
same,outcome,[10],inactive
Nc1nc(Cl)nc2c1ncn2[C@@H]1O[C@H](CO)[C@@H](O)[C@H]1O,Potency,[13],inactive
same,outcome,[9],inactive
same,outcome,[10],inactive
COc1cc(/C=C/C(=O)CC(=O)/C=C/c2ccc(O)c(OC)c2)ccc1O,Potency,[13],12.6 µM (active)
same,Potency,[2],inactive
same,Potency,[14],20 µM (active)
same,Potency,[15],50.1 µM (active)
same,Potency,[16],inactive
COc1cc(NC(C)CCCN)c2ncccc2c1 (stereo not given),outcome,[9],inactive
same,outcome,[10],inactive
CN1C2CCC1CC(OC(=O)C(O)c1ccccc1)C2 (stereo not given),outcome,[9],inactive
same,outcome,[10],inactive
Clc1ccccc1-c1nc(-c2ccncc2)no1,"activity change, positive = activation",[2],-40.1% [at 11.4 µM] (inactive)
same,Potency,[11],0.0631 µM (active)
CC(C(=O)O)c1ccc2c(c1)[nH]c1ccc(Cl)cc12 (stereo not given),Potency,[13],inactive
same,outcome,[9],inactive
same,outcome,[10],inactive
O=C(/C=C/c1ccc(O)cc1)c1ccc(O)cc1O,outcome,[9],inactive
same,outcome,[10],inactive
COc1ccccc1N1CCN(CCN(C(=O)c2ccc(I)cc2)c2ccccn2)CC1,Potency,[17],inactive
same,Potency,[12],3.98 µM (active)
CCCCC1C(=O)N(c2ccccc2)N(c2ccc(O)cc2)C1=O (stereo not given),outcome,[9],inactive
same,outcome,[10],inactive
CCCSc1ccc2nc(NC(=O)OC)[nH]c2c1,outcome,[17],inactive
same,outcome,[12],inactive
same,outcome,[11],inactive
same,outcome,[9],inactive
same,outcome,[10],inactive
O=C(OCc1ccccc1)c1ccccc1,Potency,[13],inactive
same,outcome,[9],inactive
same,outcome,[10],inactive
Oc1c(Br)cc(Br)c2cccnc12,Potency,[13],inactive
same,outcome,[9],inactive
same,outcome,[10],inactive
CCCCCCOc1ccccc1C(N)=O,outcome,[9],inactive
same,outcome,[10],inactive
CC1OC1P(=O)(O)O (stereo not given),outcome,[9],inactive
same,outcome,[10],inactive
O=Nc1ccc2oc(=O)ccc2c1,outcome,[1],inactive
same,Potency,[3],5.01 µM (active)
same,Potency,[7],inactive
same,Potency,[8],inactive
same,Potency,[4],inactive
Nc1ccc(C(=O)O)c(O)c1,outcome,[9],inactive
same,outcome,[10],inactive
O=C(O)c1ccccc1Nc1cccc(C(F)(F)F)c1,Potency,[13],inactive
same,outcome,[9],inactive
same,outcome,[10],inactive
CCC1C(=O)OCC1Cc1cncn1C (stereo not given),Potency,[11],7.94 µM (active)
Cc1nc2sccn2c(=O)c1CCN1CCC(=C(c2ccccc2)c2ccc(F)cc2)CC1,Potency,[17],31.6 µM (active)
same,Potency,[13],inactive
same,Potency,[12],7.94 µM (active)
Cc1c(Nc2ncccc2C(=O)O)cccc1C(F)(F)F,Potency,[13],inactive
same,outcome,[9],inactive
same,outcome,[10],inactive
CC(C(=O)O)c1ccc(C(=O)c2cccs2)cc1 (stereo not given),Potency,[13],inactive
same,outcome,[9],inactive
same,outcome,[10],inactive
COc1cccc(OC)c1OCCNCC1COc2ccccc2O1 (stereo not given),Potency,[13],3.16 µM (active)
same,Potency,[2],inactive
same,outcome,[9],inactive
same,outcome,[10],inactive
